The record followed here is PubChem BioAssay (NCATS).

Test [1] is described as follows: Identifying Small Molecule Inhibitors of Pancreatic Cancer Stem Cells (A2780, Spheroid) (AID 1259357; active = well fitted curve in the direction sought with a large enough effect; an effect the other way counts as inactive or inconclusive; note: potency is the fitted concentration of half-maximal effect;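 note: spheroids pre-formed over 14 days in stem cell medium on hydrogel; compound exposure lasted 48 h before the ATP luminescence read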). Conditions: Potency: A2780 spheroid viability. The gist of the method: (§1)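 Luminescent ATP readout (CellTiter-Glo) quantifies surviving cells after a 48 h drug incubation. Normalization uses DMSO wells as no inhibition and media-only wells as full inhibition; bortezomib served as positive control.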

Test [2] in a line: Identifying Small Molecule Inhibitors of Pancreatic Cancer Stem Cells (SN12C, Spheroid) (AID 1259360; active = well fitted curve in the direction sought with a large enough effect; an effect the other way counts as inactive or inconclusive;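 note: 100% = DMSO-treated cells and 0% = wells without cells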). The note with it: Potency: SN12C spheroid viability. The gist of the method: as §1
Test [3] in a line: qHTS profiling for inhibitors of Plasmodium falciparum (DD2) proliferation (AID 743323). Conditions: lower = more inhibition; at 28.7 µM (top of the series) unless noted. Put shortly:
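1536-well qHTS; infected RBCs 0.3% parasitemia/2.5% Hct final; cpd 72 h 37 C 5% CO2; lysis buffer + SYBR Green I, o/n RT dark; FI 485/535; norm. to 0.29 uM artemisinin and DMSO, plate-stack corrected.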
Background: Quantitative high-throughput screening tests each substance at several concentrations.

A short description of test [4]: qHTS profiling for inhibitors of Plasmodium falciparum (HB3) proliferation (AID 743324; active = well fitted curve in the direction sought with a large enough effect; an effect the other way counts as inactive or inconclusive;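 note: 100% = DMSO vehicle wells and 0% = artemisinin-treated control wells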). Conditions: Plasmodium falciparum HB3 blood-stage proliferation; at 28.7 µM (top of the series) unless noted. The gist of the method: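 SYBR Green fluorescence (485 ex/535 em) of lysed cultures, incubated overnight at room temperature in the dark, quantifies parasite DNA. Infected erythrocytes at 0.3% parasitemia and 2.5% hematocrit were exposed 72 h; values normalized to DMSO and 0.29 uM artemisinin controls.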

The nature of test [5]: qHTS profiling of the MIPE4 collection as inhibitors of Plasmodium falciparum (3D7) proliferation (AID 743344).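 Note: scaled between DMSO vehicle wells and 0.29 µM artemisinin as full inhibition.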 Conditions: P. falciparum 3D7 in erythrocytes, SYBR Green DNA fluorescence, 72 h; at 28.5 µM (top of the series) unless noted. Put shortly: (§2)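 Parasite DNA was quantified by SYBR Green I fluorescence (ex 485, em 535 nm) after overnight lysis in saponin/Triton buffer at room temperature. Cultures at 0.3% parasitemia and 2.5% hematocrit were first exposed to compound for 72 h at 37 C; signals were normalised to artemisinin (0.29 uM) and vehicle wells.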

Test [6] can be described thus: qHTS profiling of the MIPE4 collection as inhibitors of Plasmodium falciparum (DD2) proliferation (AID 743345). Conditions: P. falciparum Dd2 in erythrocytes, SYBR Green DNA, 72 h; at 28.5 µM (top of the series) unless noted. The gist of the method: as §2
Test [7] is described as follows: qHTS profiling of the MIPE4 collection as inhibitors of Plasmodium falciparum (DD2) proliferation (Rep 2) (AID 743346). Conditions: P. falciparum Dd2 in erythrocytes, SYBR Green DNA, 72 h; at 28.5 µM (top of the series) unless noted. Put shortly:
as §2

Test [8] is described as follows: qHTS profiling of the MIPE4 collection as inhibitors of Plasmodium falciparum (HB3) proliferation (AID 743347).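 Note: plate controls were DMSO vehicle wells for no effect and artemisinin wells for full effect.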 The note with it: P. falciparum HB3 in erythrocytes, SYBR Green DNA, 72 h; at 28.5 µM (top of the series) unless noted. Put shortly:
as §2

A short description of test [9]: High-throughput drug toxicity screening in the BPDCN cell line Gen2.2 (AID 1224824).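 Note: cells exposed to compounds for 48 h before reading.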 Conditions: Gen2.2 BPDCN cells; at 45.8 µM (top of the series) unless noted. Put shortly: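 Seed 500 exponentially growing Gen2.2 cells/well; add compounds by pin tool; incubate 48 h, 37 °C, 5% CO2; add CellTiter-Glo, 15 min RT; read luminescence. % activity vs DMSO (100%) and bortezomib (0%).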

The nature of test [10]: High-throughput drug toxicity screening in the BPDCN cell line Cal-1 (AID 1224825). The note with it: Cal-1 BPDCN cell viability, qHTS; at 45.8 µM (top of the series) unless noted. The gist of the method: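 CellTiter-Glo luminescence after 48 h compound exposure; percent activity scaled with DMSO as 100% and bortezomib (9.2 uM final) as 0%. Cal-1 cells seeded at 500/well in RPMI, 10% FBS, no phenol red.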

Test [11] can be described thus: qHTS assay for measurement of the activity of small molecule inhibitors on Zika virus induced Caspase-3 activity in human iPSC derived neural progenitor cells (hNPCs) (AID 1224857; active = well fitted curve in the direction sought with a large enough effect; an effect the other way counts as inactive or inconclusive; note: % of control where 0% means no effect; nearly all actives have a fitted effect of over 65% in size). The gist of the method: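 Zika virus (2 FFU/cell) infection of human iPSC-derived NPCs, 6 h, following 1 h compound preincubation. Read-out: Caspase-Glo 3/7 luminescence.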
Test [12] is described as follows: qHTS assay for measurement of the activity of small molecule inhibitors on Zika virus induced Caspase-3 activity in human astrocytoma cells (AID 1224859; active = well fitted curve in the direction sought with a large enough effect; an effect the other way counts as inactive or inconclusive;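 note: plate controls were ZIKV-infected untreated cells for no effect and uninfected cells for full effect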). The gist of the method: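 Caspase activation in ZIKV-infected SNB-19 cells (2 FFU/cell, 6 h) measured by Caspase-Glo 3/7 luminescence after 30 min RT; compound pre-incubated 1 h; normalised to uninfected and infected controls.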

Test [13] is described as follows: qHTS Screen of the MIPE 4.0 Collection Against Ewings Sarcoma (RDES) (AID 1259252; active = well fitted curve in the direction sought with a large enough effect; an effect the other way counts as inactive or inconclusive; note: potency is the fitted concentration of half-maximal effect; nearly all actives have a fitted effect of over 35% in size). Put shortly: (§3)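 Dose series incubated 48 h with cells in RPMI plus 5% FBS, glutamine and penicillin/streptomycin; cell viability then quantified via CellTiter-Glo.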
The nature of test [14]: qHTS Screen of the MIPE 4.0 Collection Against Ewings Sarcoma (TC71) (AID 1259253; active = well fitted curve in the direction sought with a large enough effect; an effect the other way counts as inactive or inconclusive; note: nearly all actives have a fitted effect of over 40% in size; note: potency is the fitted concentration of half-maximal effect). Put shortly: as §3
Test [15] can be described thus: qHTS Screen of the MIPE 4.0 Collection Against Ewings Sarcoma (TC32) (AID 1259256; active = well fitted curve in the direction sought with a large enough effect; an effect the other way counts as inactive or inconclusive; note: nearly all actives have a fitted effect of over 45% in size; note: potency is the fitted concentration of half-maximal effect). The gist of the method:
as §3

Records with an inconclusive call do not appear. The source made the active and inactive calls. Unless noted, the rule behind the calls is not given here.

`CCCCCCCCCCCCCC(=O)N[C@H](CO)[C@H](O)c1ccc([N+](=O)[O-])cc1`: the Potency result in test [1] was “inactive”.
With `Nc1ccc(-c2ccc3ncc4ccc(=O)n(-c5cccc(C(F)(F)F)c5)c4c3c2)cn1`, the Potency in test [1] was 0.743 µM (active).
Regarding `Cc1nn(Cc2ccccc2Cl)c(C)c1CN(C)CC(O)COc1ccc(Cl)cc1` (stereo not given), in [2], the Potency result is “inactive”.
Take `C=C[C@@H]1CN2CCC1C[C@@H]2C(O)c1ccnc2ccc(OC)cc12` (stereo not given in full): the activity, percent of control in test [3] is 2.53%. The molecule further had a remaining proliferation (% of control), lower = more inhibition in test [4] of 2.91%. In addition, the parasite growth, % of DMSO control in [5] was 8.37%. For the same molecule, the parasite growth remaining, % of DMSO control (lower = more inhibition) in [6] came out at 9.53%. Besides, in test [7], the parasite growth, % of control (lower = inhibition) came out at 12%. In addition, the growth, % of control in test [8] is 3.29%. Moreover, in test [9], the cell viability, % of control (lower = more cytotoxic) was 130%. In [10], the viability (% of control) is 86%. Also, the Potency result in [11] and in test [12] was “inactive” each time. In addition, the figures for the Potency in [13], in [14] and in test [15] were 3.72 µM (active), 4.18 µM (active) and 1.18 µM (active), respectively.
On to `COc1ccc(-c2oc3c(CC=C(C)C)c(O)cc(O)c3c(=O)c2O)cc1`, for which, in test [5], the parasite growth, % of DMSO control stood at 4.59%. In [6], this molecule registered a parasite growth remaining, % of DMSO control (lower = more inhibition) of 9.79%. Besides, the growth, % of control in [8] stood at 4.42%. For the same molecule, in test [9], the cell viability, % of control (lower = more cytotoxic) is 188%. Also, the viability (% of control) in test [10] worked out at 45.1%. Moreover, the Potency result in test [11] and in [12] was “inactive” throughout. The Potency was 14.8 µM (active) in test [13], 18.7 µM (active) in [14] and 23.5 µM (active) in test [15].
As for `CN(C)CCN(Cc1ccc(Cl)cc1)c1ccccn1`, the parasite growth, % of DMSO control in [5] is 38.2%. The parasite growth remaining, % of DMSO control (lower = more inhibition) in [6] amounted to 50.5%. The parasite growth, % of control (lower = inhibition) in test [7] amounted to 28.6%. Further, the growth, % of control in test [8] is 53%. Besides, the cell viability, % of control (lower = more cytotoxic) in [9] turned out to be 86.6%. For the same molecule, in [10], the viability (% of control) was determined as 37.6%. Besides, the Potency entry in test [11] and in test [12] was “inactive” each time. For the same molecule, the Potency in [13] is 23.5 µM (active); in [14], 20.9 µM (active).
For `CCC[C@H](Nc1nc(-c2ccc(NC(=O)NCC)c(OC)c2)ncc1C)c1cccnc1`, the parasite growth, % of DMSO control in [5] worked out at 4.72%. Besides, the parasite growth remaining, % of DMSO control (lower = more inhibition) in [6] came to 7.78%. Besides, the parasite growth, % of control (lower = inhibition) in test [7] was determined as 20.1%. Further, the growth, % of control in test [8] was 4.28%. Further, in test [9], the cell viability, % of control (lower = more cytotoxic) is 9.57%. This molecule came in with a viability (% of control) in [10] of 4.63%. Also, the Potency result in test [11], in test [12] and in test [15] was “inactive” throughout. Moreover, the Potency in [13] and in [14] was 0.0093 µM (active) each time.
`CCNC(=O)Nc1ccc(Oc2ncnc(N)c2C=NOC)cc1Cl` had a parasite growth, % of DMSO control in test [5] of 71.9%. For the same molecule, the parasite growth remaining, % of DMSO control (lower = more inhibition) in test [6] was found to be 81.9%. The molecule also displayed a parasite growth, % of control (lower = inhibition) in [7] of 67%. In addition, in [9], the cell viability, % of control (lower = more cytotoxic) was determined as 52.6%. In test [10], the viability (% of control) came to 17%. The Potency entry in test [11], in test [12] and in test [14] was “inactive” throughout. For the same molecule, the Potency in test [13] was 8.33 µM (active).
In test [3], `O=C1NC(=O)C(c2cnc3ccccn23)=C1c1cn2c3c(cccc13)CN(C(=O)N1CCOCC1)CC2` yielded an activity, percent of control of 63.3%. The molecule also returned a remaining proliferation (% of control), lower = more inhibition in test [4] of 10.8%. In test [6], this molecule had a parasite growth remaining, % of DMSO control (lower = more inhibition) of 88%. For the same molecule, the parasite growth, % of control (lower = inhibition) in [7] stood at 59.2%. The molecule further came in with a growth, % of control in [8] of 54.5%. Moreover, the cell viability, % of control (lower = more cytotoxic) in [9] is 36.5%. This molecule yielded a viability (% of control) in test [10] of 24.4%. Moreover, the Potency entry in test [11] and in test [12] was “inactive” each time. For the same molecule, the Potency in test [13] is 5.26 µM (active); in test [14], 23.5 µM (active); in test [15] it was 16.6 µM (active).
`CN(C)CCOc1ccc(-c2nc(-c3ccc4c(c3)CCC4=NO)c(-c3ccncc3)[nH]2)cc1` displayed a parasite growth, % of DMSO control in test [5] of 4.92%. Further, the parasite growth remaining, % of DMSO control (lower = more inhibition) in test [6] worked out at 6.01%. The molecule also yielded a parasite growth, % of control (lower = inhibition) in [7] of 6.72%. This molecule also showed a growth, % of control in [8] of 2.95%. The cell viability, % of control (lower = more cytotoxic) in test [9] was found to be 7.29%. The molecule also yielded a viability (% of control) in [10] of 36.1%. The Potency entry in test [11] and in test [12] was “inactive” in each case. Besides, the Potency in test [13] was 33.2 µM (active); in test [14] it was 26.4 µM (active); in [15] it was 23.5 µM (active).
On to `Nc1[nH]nc2nnc(-c3c(-c4ccccc4)nn4ccccc34)cc12`, for which the parasite growth, % of DMSO control in test [5] worked out at 25%. In test [6], this molecule had a parasite growth remaining, % of DMSO control (lower = more inhibition) of 97%. Besides, the parasite growth, % of control (lower = inhibition) in test [7] worked out at 46.8%. In [8], this molecule yielded a growth, % of control of 26%. Moreover, the cell viability, % of control (lower = more cytotoxic) in test [9] came out at 5.31%. The same molecule registered a viability (% of control) in test [10] of 6.85%. Besides, the Potency result in test [11] and in test [12] was “inactive” throughout. Besides, the Potency in [13] is 5.9 µM (active); in test [14], 8.33 µM (active); in test [15], 11.8 µM (active).
